Results as given in PubChem BioAssay (EPA / NIEHS).
Results filed as inconclusive are left out. The source made the active and inactive calls. The calls were made as follows, unless noted: active = hit-call score of the fitted dose curve at least 0.9, where 1 is the maximum; inactive = score below 0.9.

Experiments:
[1] = read-out: E-selectin (Homo sapiens) (UniProt P16581); test: BSK_3C_Eselectin: BioMAP Diversity Plus: 3C Assay for Eselectin Biomarker Activity (AID 2283015); settings: primary human endothelial cells (HUVEC); actives raise or lower the signal
How it was run: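 E-selectin ELISA readout, fitted bidirectionally relative to DMSO, taken 24 h post-dosing in HUVEC cultures of the 3C system. Overt cytotoxicity tracked with sulforhodamine B staining of parallel wells.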

[2] = read-out: Interleukin-1 alpha (IL1a), IL1A (gene 3552); test: BSK_BE3C_IL1a: BioMAP Diversity Plus: BE3C Assay for Interleukin-1 alpha (IL1a) Biomarker Activity (AID 2283016); settings: primary human bronchial epithelial cells; actives raise or lower the signal
How it was run: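 Measured in human lung primary bronchial epithelial cells: IL-1a by ELISA at 24 h after dosing, with bidirectional fitting against DMSO.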

[3] = read-out: Monocyte Chemoattractant Protein-1 (MCP1), CCL2 (gene 6347); test: BSK_4H_MCP1: BioMAP Diversity Plus: 4H Assay for Monocyte Chemoattractant Protein-1 (MCP1) Biomarker Activity (AID 2283018); settings: primary human endothelial cells (HUVEC); actives raise or lower the signal
How it was run: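 Primary human umbilical vein endothelium is exposed to chemical for 24 h before MCP-1 is assayed by ELISA. Concentration-response fitted bidirectionally relative to DMSO.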

[4] = read-out: Human Leukocyte Antigen - DR isotype (HLADR), HLA-DRA (gene 3122); test: BSK_3C_HLADR: BioMAP Diversity Plus: 3C Assay for Human Leukocyte Antigen - DR isotype (HLADR) Biomarker Activity (AID 2283019); settings: primary human endothelial cells (HUVEC); actives raise or lower the signal
How it was run: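 Bidirectional fitting against DMSO was applied to the HLA-DR ELISA signal from human umbilical vein endothelial cells, 24 h post-dose. Cytotoxicity came from parallel SRB total-protein staining; 3C proliferation was counted by SRB at 48 h.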

[5] = read-out: Interleukin-8 (IL8), CXCL8 (gene 3576); test: BSK_3C_IL8: BioMAP Diversity Plus: 3C Assay for Interleukin-8 (IL8) Biomarker Activity (AID 2283020); settings: primary human endothelial cells (HUVEC); actives raise or lower the signal
How it was run: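 Using DMSO-treated wells as the baseline, bidirectional curve fitting was applied to ELISA-measured IL-8 from human umbilical vein endothelial cultures sampled 24 h after compound addition.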

[6] = read-out: Monokine induced gamma interferon (MIG), CXCL9 (gene 4283); test: BSK_3C_MIG: BioMAP Diversity Plus: 3C Assay for Monokine induced gamma interferon (MIG) Biomarker Activity (AID 2283021); settings: primary human endothelial cells (HUVEC); actives raise or lower the signal
How it was run: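 ELISA-measured MIG in dosed HUVEC 3C cultures at 24 h, analysed by bidirectional fitting with DMSO defining baseline activity.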

[7] = biological target: human Vitamin D Receptor (VDR), VDR (gene 7421) (UniProt P11473); test: ATG_VDR_TRANS: Attagene TRANS-FACTORIAL HepG2 Assay for human Vitamin D Receptor (VDR) (AID 2283022; active = hit-call score of the fitted dose curve at least 0.9, where 1 is the maximum)
Sequence of human Vitamin D Receptor (VDR), VDR (gene 7421) (P11473 whole entry, looked up, the tested form may be a part): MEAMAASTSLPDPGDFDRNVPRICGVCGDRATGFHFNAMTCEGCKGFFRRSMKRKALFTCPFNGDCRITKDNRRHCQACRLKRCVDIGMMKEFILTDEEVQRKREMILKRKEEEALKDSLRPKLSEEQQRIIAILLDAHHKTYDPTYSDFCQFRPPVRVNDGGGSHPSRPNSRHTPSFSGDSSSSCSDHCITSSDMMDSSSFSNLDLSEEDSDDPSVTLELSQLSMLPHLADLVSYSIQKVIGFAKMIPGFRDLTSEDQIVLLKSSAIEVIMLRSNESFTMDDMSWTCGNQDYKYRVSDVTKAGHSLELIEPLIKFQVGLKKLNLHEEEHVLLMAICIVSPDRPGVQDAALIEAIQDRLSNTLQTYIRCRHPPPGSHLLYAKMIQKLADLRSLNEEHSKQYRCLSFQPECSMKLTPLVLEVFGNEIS
How it was run: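 Transactivation by an exogenous VDR-Gal4 chimera in transiently transfected HepG2 cells was measured as reporter transcript level 24 hours after chemical treatment. RT-PCR products were analysed by capillary electrophoresis and fitted in the positive direction relative to DMSO.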

[8] = BSK_3C_SRB: Viability Assessment in the BioMAP Diversity Plus: 3C Assay (AID 2283023); settings: primary human endothelial cells (HUVEC);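 also: fitted both ways against DMSO so a hit may be signal rise or drop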
How it was run: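 Cytotoxicity readout in parallel HUVEC 3C cultures: after 24 h compound exposure, cells fixed with 10% TCA, stained with 0.1% SRB and read at 560 nm. Gain or loss relative to DMSO fitted.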

[9] = read-out: Matrix Metallopeptidase 1 (MMP1), MMP1 (gene 4312); test: BSK_BE3C_MMP1: BioMAP Diversity Plus: BE3C Assay for Matrix Metallopeptidase 1 (MMP1) Biomarker Activity (AID 2283024); settings: primary human bronchial epithelial cells; actives raise or lower the signal
How it was run: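 In this multiplexed primary-cell system, human bronchial epithelium received chemicals for 24 h before an ELISA for MMP1. Values reflect bidirectional fits normalised to the DMSO baseline.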

[10] = BSK_3C_Vis: BioMAP Diversity Plus: 3C Assay for Morphology Visualization (AID 2283025); settings: primary human endothelial cells (HUVEC);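 also: fitted both ways so gain or loss versus DMSO counts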;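 as to AC50: light microscopy image of cell morphology used as background control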
How it was run: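 Light-microscopy morphology readout, 24 h exposure, human primary umbilical vein endothelium; analysed relative to DMSO with bidirectional fitting.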

[11] = read-out: Pselectin, SELP (gene 6403); test: BSK_4H_Pselectin: BioMAP Diversity Plus: 4H Assay for Pselectin Biomarker Activity (AID 2283026); settings: primary human endothelial cells (HUVEC); actives raise or lower the signal
How it was run: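 Bidirectional fits against DMSO gave the endpoint. Cells: primary human umbilical vein endothelium, chemical-treated for 24 h before ELISA detection of P-selectin.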

[12] = BSK_4H_SRB: Viability Assessment in the BioMAP Diversity Plus: 4H Assay (AID 2283027); settings: primary human endothelial cells (HUVEC);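 also: cells exposed to compound for 24 h before staining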;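 as to AC50: curves fitted both ways versus DMSO so AC50 may be loss or gain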
How it was run: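 Cytotoxicity read-out in primary human endothelial cells: after 24 h compound exposure, cells were TCA-fixed (10%), stained with 0.1% SRB and absorbance taken at 560 nm. Values fitted in both directions relative to DMSO.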

[13] = BSK_BE3C_SRB: Viability Assessment in the BioMAP Diversity Plus: BE3C Assay (AID 2283028); settings: primary human bronchial epithelial cells
How it was run: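 Cytotoxicity read-out: SRB (0.1%) staining of TCA-fixed (10%) human lung bronchial epithelial cells, absorbance 560 nm, 24 h post-dosing. Curves fitted both directions relative to DMSO.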

[14] = read-out: Thrombomodulin, THBD (gene 7056); test: BSK_3C_Thrombomodulin: BioMAP Diversity Plus: 3C Assay for Thrombomodulin Biomarker Activity (AID 2283029); settings: primary human endothelial cells (HUVEC); actives raise or lower the signal
How it was run: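 In a multiplexed primary-cell system, human umbilical vein endothelium received chemical and was assayed 24 h later for thrombomodulin by ELISA. Parallel cultures were SRB-stained (0.1% SRB after 10% TCA fixation, read at 560 nm) to flag cytotoxicity.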

[15] = read-out: Urokinase-type plasminogen activator receptor (uPAR), PLAUR (gene 5329); test: BSK_4H_uPAR: BioMAP Diversity Plus: 4H Assay for Urokinase-type plasminogen activator receptor (uPAR) Biomarker Activity (AID 2283030); settings: primary human endothelial cells (HUVEC); actives raise or lower the signal
How it was run: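 uPAR level read by ELISA on HUVEC cultures (BioMAP 4H) 24 h post-dosing, analyzed for gain or loss relative to DMSO. Parallel SRB staining assessed overt cytotoxicity.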

[16] = read-out: Vascular endothelial growth factor receptor 2 (Homo sapiens) (UniProt P35968); test: BSK_4H_VEGFRII: BioMAP Diversity Plus: 4H Assay for Vascular endothelial growth factor receptor 2 (VEGFR2) Biomarker Activity (AID 2283031); settings: primary human endothelial cells (HUVEC); actives raise or lower the signal;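 as to AC50: cell-surface VEGFR2 protein level quantified by ELISA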
How it was run: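 Measured by ELISA after 24 h of compound treatment: VEGFR2 on primary human umbilical vein endothelial cells, fitted in both directions relative to DMSO. Parallel cultures received SRB staining (560 nm) for overt cytotoxicity.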

[17] = read-out: Human Leukocyte Antigen - DR isotype (HLADR), HLA-DRA (gene 3122); test: BSK_BE3C_HLADR: BioMAP Diversity Plus: BE3C Assay for Human Leukocyte Antigen - DR isotype (HLADR) Biomarker Activity (AID 2283032); settings: primary human bronchial epithelial cells; actives raise or lower the signal
How it was run: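 BioMAP BE3C format: human bronchial epithelium, 24 h compound treatment, ELISA detection of HLA-DR, with bidirectional analysis relative to DMSO.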

[18] = read-out: Vascular cell adhesion molecule 1 (VCAM1), VCAM1 (gene 7412); test: BSK_4H_VCAM1: BioMAP Diversity Plus: 4H Assay for Vascular cell adhesion molecule 1 (VCAM1) Biomarker Activity (AID 2283033); settings: primary human endothelial cells (HUVEC); actives raise or lower the signal
How it was run: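 In this human endothelial (HUVEC) system, biomarker ELISA was run 24 h after compound addition, and total protein in parallel wells was assessed by SRB at 560 nm; DMSO served as negative control.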

[19] = read-out: Interferon-gamma inducible Protein 10 (IP10), CXCL10 (gene 3627); test: BSK_BE3C_IP10: BioMAP Diversity Plus: BE3C Assay for Interferon-gamma inducible Protein 10 (IP10) Biomarker Activity (AID 2283034); settings: primary human bronchial epithelial cells; actives raise or lower the signal
How it was run: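 BE3C cells (human bronchial epithelial, primary); 24 h exposure; ELISA for IP-10; DMSO-referenced bidirectional fit.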

[20] = read-out: Monocyte Chemoattractant Protein-1 (MCP1), CCL2 (gene 6347); test: BSK_3C_MCP1: BioMAP Diversity Plus: 3C Assay for Monocyte Chemoattractant Protein-1 (MCP1) Biomarker Activity (AID 2283017); settings: primary human endothelial cells (HUVEC); actives raise or lower the signal
How it was run: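 MCP-1 was measured by ELISA 24 h after dosing in primary HUVEC 3C cultures and fitted in both directions relative to DMSO; cytotoxicity was checked by SRB total-protein staining in parallel wells.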

Measured: AC50

Sequence of E-selectin (Homo sapiens) (P16581 whole entry, looked up): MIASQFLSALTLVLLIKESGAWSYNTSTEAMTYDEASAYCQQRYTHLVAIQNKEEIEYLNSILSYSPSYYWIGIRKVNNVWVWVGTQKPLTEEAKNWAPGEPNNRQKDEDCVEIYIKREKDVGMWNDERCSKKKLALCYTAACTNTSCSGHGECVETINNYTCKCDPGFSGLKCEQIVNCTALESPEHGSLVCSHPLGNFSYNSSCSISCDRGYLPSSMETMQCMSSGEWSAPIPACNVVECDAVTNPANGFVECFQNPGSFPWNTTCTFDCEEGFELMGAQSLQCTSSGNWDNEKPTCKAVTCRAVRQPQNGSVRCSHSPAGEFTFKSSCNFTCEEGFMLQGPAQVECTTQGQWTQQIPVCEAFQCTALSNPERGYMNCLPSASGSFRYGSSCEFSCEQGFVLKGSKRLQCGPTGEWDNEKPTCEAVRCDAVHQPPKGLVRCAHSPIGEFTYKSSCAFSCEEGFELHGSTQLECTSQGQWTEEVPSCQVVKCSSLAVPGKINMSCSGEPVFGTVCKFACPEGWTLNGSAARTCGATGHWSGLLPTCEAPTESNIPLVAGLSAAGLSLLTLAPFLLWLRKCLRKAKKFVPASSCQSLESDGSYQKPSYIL

CC[C@H]1CC[C@H](NCc2cc3c(cc2OC)[C@H]2C[C@H]2C(=O)N3C)[C@H](c2ccccc2)N1
inactive: [1] | [2] | [3] | [4] | [5] | [6] | [7] | [8] | [9] | [10] | [11] | [12] | [13] | [14] | [15] | [16] | [17] | [18]

O=C(NS(=O)(=O)/C=C/c1ccccc1)c1ccc(F)cc1Cl
inactive: [1] | [2] | [3] | [4] | [5] | [6] | [8] | [9] | [10] | [11] | [12] | [13] | [14] | [15] | [16] | [18] | [19]
active: [17] 6.15 µM

CC/C(=C\C(=N/O)C(N)=O)C(C)[N+](=O)[O-] (stereo unspecified)
inactive: [2] | [20] | [3] | [4] | [5] | [6] | [7] | [8] | [9] | [10] | [11] | [12] | [13] | [14] | [15] | [16] | [17] | [18]

C[C@](N)(Cc1ccc(O)c(O)c1)C(=O)O
inactive: [2] | [20] | [3] | [4] | [5] | [6] | [7] | [8] | [9] | [10] | [11] | [12] | [13] | [14] | [15] | [16] | [17] | [18]

Clc1nc(Cl)c(Cl)c(Cl)c1Cl
inactive: [1] | [3] | [6] | [7] | [8] | [9] | [12] | [13] | [14] | [15] | [16] | [19]
active: [2] 29.2 µM | [4] 31.2 µM | [5] 14.2 µM | [10] 37.5 µM | [11] 30.2 µM | [17] 26.4 µM | [18] 20 µM

CC[C@H](C)C(=O)O[C@H]1C[C@@H](C)C=C2C=C[C@H](C)[C@H](CC[C@@H]3C[C@@H](O)CC(=O)O3)[C@H]21
inactive: [6] | [7] | [14]
active: [1] 31.6 µM | [2] 33.6 µM | [3] 1.98 µM | [4] 31.5 µM | [5] 25.5 µM | [8] 9.87 µM | [9] 33.8 µM | [10] 28.3 µM | [11] 32.9 µM | [12] 19.9 µM | [15] 19.9 µM | [16] 27.3 µM | [17] 35.9 µM

COc1ccc(/C=C/S(=O)(=O)NC(=O)c2ccc(C)cc2Cl)cc1
inactive: [2] | [20] | [3] | [4] | [5] | [6] | [7] | [8] | [9] | [10] | [11] | [12] | [13] | [14] | [15] | [16] | [17] | [18] | [19]
